CYP2C9 activ: CYP2C9 (human) activation. recombinant CYP2C9, luciferin-H conversion, luminescence; hits give high values; factor 1 = untreated enzyme, 0 = blocked. actives 1.4% (n = 96,000). AID 1024. P11712. activation factor at 5 µM;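 active means activation factor of 2 or more for CYP2C9 at a 5 µM dose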
CYP2C9 inhib: blocks human cytochrome P450 2C9 | P11712 | CYP2C9 Supersomes, luciferin-H conversion, luminescence | inhibition, % at 5 µM | actives 20% (n = 96,000) | AID 777;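 active means blocking of liver enzyme CYP2C9 beyond about 50% at 5 µM, limit read from the data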
CYP2C19 inh: inhibitors of human CYP2C19. P33261. CYP2C19 Supersomes, luciferin-H EGE luminescence, 30 min. inhibition, % at 5 µM. actives 21% (n = 96,000). AID 778;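 active means CYP2C19 inhibition above a set limit at 5 µM in the primary screen, cut at about 50% in these data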
Target sequence (P33261 whole entry, looked up): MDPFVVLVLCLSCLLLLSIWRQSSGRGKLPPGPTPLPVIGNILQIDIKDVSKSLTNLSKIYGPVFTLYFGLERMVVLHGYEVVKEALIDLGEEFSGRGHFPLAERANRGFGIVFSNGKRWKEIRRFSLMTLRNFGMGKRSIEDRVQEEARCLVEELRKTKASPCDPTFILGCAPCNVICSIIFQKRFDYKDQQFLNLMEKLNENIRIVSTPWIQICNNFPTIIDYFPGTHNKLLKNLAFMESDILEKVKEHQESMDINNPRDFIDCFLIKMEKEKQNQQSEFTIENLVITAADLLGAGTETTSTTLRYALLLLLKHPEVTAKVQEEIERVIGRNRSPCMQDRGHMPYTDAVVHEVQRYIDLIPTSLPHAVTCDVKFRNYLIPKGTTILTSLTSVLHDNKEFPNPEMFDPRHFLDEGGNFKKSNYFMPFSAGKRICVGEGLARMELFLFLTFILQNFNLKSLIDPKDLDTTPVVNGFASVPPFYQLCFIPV
CYP2C19 act: cytochrome P450 2C19 (human) activation; P33261; recombinant CYP2C19, luciferin-H EGE luminescence; hits give high values; 0 = fully inhibited enzyme, 1 = untreated enzyme; activation factor at 5 µM; 96,000 tested, under 10 active; AID 1025;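 active means activation factor of at least 2 at 5 µM in the primary screen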
Mac1 fbg enh: CD11b/CD18-fibrinogen binding enhancement | P05107+P11215 | activation, % at 10 µM | actives 0.07% (n = 93,000) | K562 CD11b/CD18 adhesion to fibrinogen, ATPlite luminescence | AID 1499;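 active means 10 µM primary screen giving 50% or more activity, confirmed by 40% or more on retest at that dose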
Mac1 fbg inh: blocks human CD11b/CD18 adhesion to fibrinogen; P05107+P11215; K562 CD11b/CD18 adhesion to fibrinogen, ATPlite luminescence; Mn2+ added to activate the integrin; inhibition, % at 10 µM; actives 0.54% (n = 93,000); AID 1497;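 active means primary inhibition of 50% or more at 10 µM, then 40% or more on retest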
Hits are given with their value; 0 = inactive; - = no result given. Shown are actives, neighbours in structure and some others; about 28% of the full set was active somewhere.

SMILES | CYP2C9 activ | CYP2C9 inhib | CYP2C19 inh | CYP2C19 act | Mac1 fbg enh | Mac1 fbg inh
CCOC(=O)N1CCN(C(=O)c2cc(-n3cnnc3)ccc2Cl)CC1 | 0 | 0 | 0 | 0 | 0 | 0
CCC(C)(CC(=O)N(C)CCC#N)c1ccccc1 (stereo not drawn) | 0 | 0 | 0 | 0 | 0 | 0
CCn1c2ccccc2c2cc(NC(=O)CSc3nnc(-c4cccc(F)c4)o3)ccc21 | 0 | 70 | 91 | 0 | 0 | 0
O=C(COC(=O)c1cncc(Br)c1)NCCC1=CCCCC1 | 0 | 72 | 88 | 0 | 0 | 0
Cc1ccc(Cn2ncc3c(N4CCN(Cc5ccc(Cl)cc5)CC4)ncnc32)cc1 | 0 | 0 | 0 | 0 | 0 | 0
Fc1cc(F)c(F)c(SCCc2ccncc2)c1F | 0 | 74 | 81 | 0 | 0 | 0
Cc1ccc(CNc2ncnc3cc(Cl)ccc23)o1 | 0 | 53.9 | 66.8 | 0 | 0 | 0
O=C(NCCOc1ccccc1)c1n[nH]c(=O)c2ccccc12 | 0 | 0 | 0 | 0 | 0 | 0
CO/N=C/NC(=O)c1c(OC)ccnc1Oc1ccc(F)cc1 | 0 | 0 | 0 | 0 | 0 | 0
CCc1nc2ccccc2n1Cc1ccccc1OC | 0 | 65 | 96 | 0 | 0 | 0
C(=N\n1cnnc1)/c1ccc(-c2ccccc2)cc1 | 0 | 98 | 99 | 0 | 0 | 0
CC1CC(C)CN(C(=O)c2cc3c(s2)CCC3)C1 (stereo not drawn) | 0 | 0 | 0 | 0 | 0 | 0
CCOC(=O)N1CCC(=NNC(=O)COc2ccc(OC)cc2)CC1 | - | - | - | - | 0 | 0
Cc1ccc(-c2nc3cc(N)ccc3o2)cc1 | 0 | 0 | 0 | 0 | 0 | 0
Cc1cc(Cl)ccc1OCCCC(=O)N1CCN(C)CC1 | 2.1 | 0 | 51 | 0 | - | -
O=C(COC(=O)CCCNC(=O)c1ccc(Cl)cc1)NCc1ccccc1Cl | 0 | 70 | 56 | 0 | 0 | 0
Cc1nc(NC(=O)c2ccccc2)sc1-c1csc(NCCc2ccccc2)n1 | 0 | 78 | 0 | 0 | 0 | 0
Cc1ccc(C)c(N2CCN(C(=O)C3CCN(c4nc(C)cc(C)n4)CC3)CC2)c1 | 0 | 0 | 0 | 0 | 0 | 0
COc1cccc(/C=C/C(=O)OCC(=O)N2c3ccccc3NC(=O)C2(C)C)c1 | - | - | - | - | 0 | 0
CC(=O)CCCCn1c(=O)c2c(ncn2C)n(C)c1=O | 0 | 51 | 0 | 0 | 0 | 0
S=C(Nc1ccccc1)N1N=CCC1c1ccccc1 (stereo not drawn) | 0 | 0 | 66.5 | 0 | 0 | 72.5
CO/N=C/c1cc([N+](=O)[O-])ccc1Sc1ccc(C)cc1 | 0 | 63.8 | 64.8 | 0 | 0 | 0
CCN(CC)C(=O)CCc1nc2sc3c(c2c(=O)[nH]1)CCCC3 | 0 | 0 | 65 | 0 | 0 | 0
COc1ccc(OC)c(NC(=O)COC(=O)c2c3c(nc4ccccc24)CCCC3)c1 | 0 | 51.6 | 0 | 0 | 0 | 0
O=C(O)c1ccccc1NS(=O)(=O)c1ccccc1C(F)(F)F | 0 | 66 | 0 | 0 | 0 | 0
SMILES | CYP2C9 activ | CYP2C9 inhib | CYP2C19 inh | CYP2C19 act | Mac1 fbg enh | Mac1 fbg inh
Cc1ccc(-c2nnc(Nc3ccccc3)c3ccccc23)cc1S(=O)(=O)NCC1CCCO1 (stereo not drawn) | 0 | 64 | 56 | 0 | - | -
O=C(CN1CCN(C(=O)c2cccc(F)c2)CC1)NC1CCCCC1 | 0 | 0 | 0 | 0 | 0 | 0
COc1ccc(C(=O)n2ccc(C)n2)cc1Br | 0 | 0 | 57.0 | 0 | 0 | 0
CCN(CC)c1ccc(C=Nc2ccc(N(C)C)cc2)c(O)c1 | 0 | 0 | 0 | 0 | 0 | 0
Cc1ccc(-c2cc(-c3ccccc3)c3c(N)c(S(C)(=O)=O)sc3n2)cc1 | 0 | 57.7 | 0 | 0 | 0 | 0
O=C(c1cccc2ccccc12)N1CCC(N2CCN(c3ccccc3)CC2)CC1 | 0 | 0 | 0 | 0 | 0 | 0
COC(=O)c1ccc(NC(=O)C(=O)N2CCCC2)cc1 | 0 | 0 | 0 | 0 | 0 | 0
Brc1ccc(-c2nc(-c3ccccc3)no2)o1 | 0 | 0 | 0 | 0 | 0 | 0
O=C(Nc1ccc2oc(-c3cccnc3)nc2c1)c1cccnc1 | 0 | 0 | 0 | 0 | 0 | 0
Cc1ccc(SCC(=O)Nc2ccccc2C(=O)N2CCOCC2)cc1 | - | - | - | - | 0 | 0
COc1cc(NC(=O)c2csc3c2CCCC3)ncn1 | 0 | 0 | 0 | 0 | 0 | 0
CCOc1ccc(NC(=O)CN(c2ccc(OC)cc2)S(C)(=O)=O)cc1 | 0 | 0 | 0 | 0 | 0 | 0
COc1ccc(S(=O)(=O)N2CCN(C(=O)NC3CCCCC3)CC2)cc1OC | 0 | 0 | 0 | 0 | 0 | 0
CC(=O)Nc1cccc(NC(=O)c2oc3ccccc3c2C)c1 | 0 | 0 | 53 | 0 | 0 | 0
CC(C)COCC1CC2(CC(C)(c3csc(N)n3)OC2=O)C(=O)O1 (stereo not drawn) | 0 | 0 | 0 | 0 | 0 | 0
Cc1cc(=O)oc2cc(OCC3CC(c4ccc(Cl)cc4)=NO3)ccc12 (stereo not drawn) | 0 | 0 | 51.2 | 0 | 0 | 0
Cc1cc(C)n(-c2ccc(C(=O)OCC(=O)Nc3ccc(S(=O)(=O)N4CCOCC4)cc3)cc2)n1 | 0 | 71 | 88 | 0 | 0 | 0
COc1ccc(Nc2nc(C)cc(C)c2C#N)cc1OC | 0 | 0 | 0 | 0 | 0 | 0
O=C(CN(Cc1ccc2c(c1)OCO2)C(=O)CSc1nc2ccccc2o1)NC1CCCCC1 | 0 | 96 | 98 | 0 | 0 | 0
COC(=O)c1ccccc1NC(=S)N(Cc1ccc2c(c1)OCO2)Cc1cc2cccc(C)c2[nH]c1=O | - | - | - | - | 0 | 0
COc1ccc(OC)c(NC(=O)CSC2=NCCS2)c1 | 0 | 0 | 0 | 0 | 0 | 0
Cc1ccc(C=Nc2ccc(N(C)C)cc2)o1 | 0 | 0 | 52 | 0 | 0 | 0
COc1ccc(OC)c(S(=O)(=O)N2CCC(C(=O)Nc3cccc(C)c3)CC2)c1 | 0 | 0 | 88 | 0 | 0 | 0
CC1(C)CC(=O)c2c(nc(SCC(=O)Nc3nsc(-c4ccccc4)n3)c(C#N)c2-c2ccccc2)C1 | 0 | 85 | 54 | 0 | 0 | 0

From PubChem BioAssay
